Laboratory results published in PubChem BioAssay AID1117289 (Broad Institute, 2014).
Potency and affinity values are given separately. Inconclusive results are not listed. Calls of active or inactive are those of the source.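 The calls were made as follows: active = inhibitor whose fitted half-maximal dose is at most twice the top tested dose in every run; inconclusive = runs disagree, poor fit, or flat fit inhibiting 30 to 70%; inactive = every run inactive, flat, rising or too weak.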

molecular target: Endoplasmic reticulum aminopeptidase 2 (Homo sapiens) (UniProt Q6P179); assay: ERAP2 aminopeptidase inhibitors, dose response, selectivity assay for selective ERAP1 modulator project, biochemical, plate reader, dry powder, set 2 (AID 1117289); conditions: purified ERAP2, Arg-AMC hydrolysis fluorescence, 1 h; series mostly up to 50 µM; activity change, negative = inhibition: at the top concentration
Sequence (Q6P179 whole entry, looked up): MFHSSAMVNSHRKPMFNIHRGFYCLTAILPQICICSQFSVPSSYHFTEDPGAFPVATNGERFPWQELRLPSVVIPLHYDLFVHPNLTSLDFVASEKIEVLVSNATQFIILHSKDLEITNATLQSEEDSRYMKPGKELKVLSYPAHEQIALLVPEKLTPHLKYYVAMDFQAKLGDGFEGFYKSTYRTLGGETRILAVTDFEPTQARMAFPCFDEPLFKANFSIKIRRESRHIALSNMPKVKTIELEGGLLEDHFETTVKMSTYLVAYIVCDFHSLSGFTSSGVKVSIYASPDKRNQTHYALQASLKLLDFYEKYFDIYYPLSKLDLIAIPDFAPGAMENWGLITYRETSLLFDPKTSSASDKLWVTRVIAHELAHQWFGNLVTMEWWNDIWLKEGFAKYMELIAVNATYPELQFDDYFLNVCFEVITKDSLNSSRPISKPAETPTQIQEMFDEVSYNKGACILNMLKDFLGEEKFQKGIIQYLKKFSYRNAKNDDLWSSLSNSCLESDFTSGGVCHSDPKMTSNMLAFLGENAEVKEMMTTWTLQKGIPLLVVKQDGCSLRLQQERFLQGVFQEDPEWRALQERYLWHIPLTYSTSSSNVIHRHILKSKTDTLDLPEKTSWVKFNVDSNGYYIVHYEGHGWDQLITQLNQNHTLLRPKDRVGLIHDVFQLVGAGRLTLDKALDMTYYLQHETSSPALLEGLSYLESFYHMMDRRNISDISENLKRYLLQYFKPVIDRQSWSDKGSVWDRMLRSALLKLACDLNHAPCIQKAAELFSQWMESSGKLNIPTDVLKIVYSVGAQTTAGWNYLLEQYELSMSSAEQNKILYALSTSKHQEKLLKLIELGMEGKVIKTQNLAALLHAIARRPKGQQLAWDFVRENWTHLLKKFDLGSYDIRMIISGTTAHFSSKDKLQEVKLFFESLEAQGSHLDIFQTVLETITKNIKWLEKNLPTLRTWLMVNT

Activity change, negative = inhibition, inactive:
COc1ccc(C(=O)O)cc1S(=O)(=O)Nc1cc(C)ccc1N1CCCCC1 19.8%
COc1ccc(C(=O)O)cc1S(=O)(=O)Nc1cc(F)ccc1N1CCCCC1 13.2%
COc1ccc(C2=NN(c3ccc(C(=O)O)cc3)C(c3ccc(OC)c(OC)c3)C2)cc1 (stereo not given) 289% [at 6 µM]
COc1ccc(C(=O)O)cc1S(=O)(=O)N1CCN(c2ccc(C(F)(F)F)cc2N)CC1 25.1%
COc1ccc(C(=O)O)cc1S(=O)(=O)Nc1cc(C(F)(F)F)ccc1N1CCN(C)CC1 -3.47%
O=C(O)c1cccc(S(=O)(=O)Nc2cc(C(F)(F)F)ccc2N2CCCCC2)c1 19.5%
COc1ccc(C(=O)O)cc1S(=O)(=O)Nc1ccc(N2CCCCC2)cc1C(F)(F)F 21.9%
O=C(O)c1ccc(Cl)c(S(=O)(=O)Nc2cc(C(F)(F)F)ccc2N2CCCCC2)c1 -2.09%
COc1ccc(C(=O)Nc2cccc(C(F)(F)F)c2)cc1S(=O)(=O)O 30%
COc1ccc(C(=O)O)cc1S(=O)(=O)N(C)c1cc(C(F)(F)F)ccc1N1CCCCC1 2.48%
COc1ccc(C(=O)O)cc1S(=O)(=O)Nc1cccc(N2CCCCC2)c1C(F)(F)F 27.3%
COc1ccc(C(=O)O)cc1S(=O)(=O)Nc1cc(C(F)(F)F)ccc1N1CCN(C(C)=O)CC1 31.4%
COc1ccc(C(=O)O)cc1S(=O)(=O)Nc1cc(C(F)(F)F)ccc1N1CCOCC1 25%
Cc1ccc(S(=O)(=O)Nc2cc(C(F)(F)F)ccc2N2CCCCC2)cc1C(=O)O -23.1%

outcome, inactive:
COc1ccc(C(=O)O)cc1S(=O)(=O)Nc1cc(C(F)(F)F)ccc1N1CCCCC1
